Reference: PubChem BioAssay (NCATS)
Results filed as inconclusive are left out. Activity calls are given as the source filed them. Calls come from the whole dose curve; as a rule, active = well fitted curve in the direction sought with a large enough effect; inconclusive = small, poorly fitted or top-dose-only effect, or another doubt; inactive = no such curve, though single readings can be large; an effect the other way counts as inactive or inconclusive.

What was measured:
[1] = molecular target: Metallo-beta-lactamase type 2 (Klebsiella pneumoniae) (UniProt C7C422); assay: qHTS to identify inhibitors of the New Delhi Metallo-beta-lactamase (NDM): assay validation screen against the NCATS LOPAC Collection (AID 1794843);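 note: nitrocefin turnover by NDM-1 measured as 485 nm absorbance at plateau; series mostly up to about 38 µM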
Procedure, shortened: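 NDM-1 at 2 nM final in 50 mM HEPES pH 7.0 with 1 uM ZnSO4 and 0.01% Tween20 was preincubated with library compounds in DMSO. Nitrocefin (50 uM stock) was then added, and absorbance at 485 nm was read at the kinetic plateau.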

[2] = molecular target: Glutathione peroxidase 1 (Homo sapiens) (UniProt P07203); assay: Primary qHTS Assay for Inhibitors of Recombinant Selenoprotein Glutathione Peroxidase 1 (GPX1) (AID 1845191); note: nearly all actives have a fitted effect of over 65% in size
Procedure, shortened: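 10 nM GPX1 + cpd, 30 min RT; start w/ 1 mM GSH, 0.5 mM cumene hydroperoxide, 0.5 mM NADPH, 100 nM GR, 0.01% BSA; buffer 50 mM Tris-HCl pH 7.5, 2 mM EDTA, 150 mM NaCl; Fl 340/450, 0 & 15 min.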

[3] = molecular target: Phospholipid hydroperoxide glutathione peroxidase GPX4 (Homo sapiens) (UniProt P36969); assay: Primary qHTS Assay for Inhibitors of Recombinant Selenoprotein Glutathione Peroxidase 4 (GPX4) (AID 1845192); note: nearly all actives have a fitted effect of over 65% in size
Procedure, shortened: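 NADPH consumption, followed by fluorescence at 340/450 nm between 0 and 15 min, reports GPX4 activity via coupled glutathione reductase (100 nM). Enzyme 200 nM was pre-exposed to compound 30 min; 0.5 mM cumene hydroperoxide and 1 mM GSH served as substrates.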

Measured: Potency

Chain of Phospholipid hydroperoxide glutathione peroxidase GPX4 (Homo sapiens) (P36969 whole entry, looked up): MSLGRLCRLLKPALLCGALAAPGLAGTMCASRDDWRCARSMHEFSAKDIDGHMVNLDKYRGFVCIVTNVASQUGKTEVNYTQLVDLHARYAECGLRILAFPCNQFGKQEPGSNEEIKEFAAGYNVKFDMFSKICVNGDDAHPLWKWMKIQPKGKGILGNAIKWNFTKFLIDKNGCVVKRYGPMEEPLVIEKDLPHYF
Chain of Metallo-beta-lactamase type 2 (Klebsiella pneumoniae) (C7C422 whole entry, looked up): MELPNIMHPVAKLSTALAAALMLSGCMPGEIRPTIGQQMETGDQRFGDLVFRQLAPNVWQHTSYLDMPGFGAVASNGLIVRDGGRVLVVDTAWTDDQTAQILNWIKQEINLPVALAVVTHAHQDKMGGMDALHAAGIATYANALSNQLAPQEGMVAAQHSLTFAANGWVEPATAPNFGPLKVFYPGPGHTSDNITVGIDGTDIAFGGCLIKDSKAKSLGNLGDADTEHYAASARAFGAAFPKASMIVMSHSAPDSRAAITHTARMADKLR
Chain of Glutathione peroxidase 1 (Homo sapiens) (P07203 whole entry, looked up): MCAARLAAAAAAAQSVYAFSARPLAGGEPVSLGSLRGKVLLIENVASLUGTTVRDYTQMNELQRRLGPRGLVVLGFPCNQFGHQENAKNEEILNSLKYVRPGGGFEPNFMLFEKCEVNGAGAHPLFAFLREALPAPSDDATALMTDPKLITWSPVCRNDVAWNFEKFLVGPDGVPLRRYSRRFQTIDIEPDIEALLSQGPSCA

O=C(c1ccc2c(c1)OCCO2)N1CCCCC1
inactive: [1] | [2] | [3]

Cc1nc2n(c(=O)c1CCN1CCC(c3noc4cc(F)ccc34)CC1)CCCC2O (configuration not stated)
inactive: [1] | [2] | [3]

[N-]=[N+]=Nc1ccc(C(=O)CSC[C@H](NC(=O)CC[C@H](N)C(=O)O)C(=O)NCC(=O)O)cc1
inactive: [1] | [2] | [3]

O=c1ccn([C@@H]2O[C@H](COP(=O)(O)OP(=O)(O)O)[C@@H](O)[C@H]2O)c(=O)[nH]1
inactive: [1] | [2] | [3]

COc1cc(CC(=O)O)ccc1O
inactive: [1] | [2] | [3]

NC(Cc1cccc(-c2ccccc2CP(=O)(O)O)c1)C(=O)O (configuration not stated)
inactive: [1] | [2] | [3]

OC[C@H]1O[C@H](n2cnc3c(N[C@H]4CCC[C@@H]4O)ncnc32)[C@H](O)[C@@H]1O
inactive: [1] | [2] | [3]

O=C(O)c1cccnc1C(=O)O
inactive: [1] | [2] | [3]

O=C(OCCN1CCOCC1)C1(c2ccccc2)CCCCC1
inactive: [1] | [2] | [3]

CC(/C=C/c1cccc(Oc2ccc(F)cc2)c1)N(O)C(N)=O (configuration not stated)
inactive: [1] | [2] | [3]

N[C@@H](Cc1c[nH]c2ccccc12)C(=O)O
inactive: [1] | [2] | [3]

NCCCCN
inactive: [1] | [2] | [3]

Cc1ccc2c(c1)C(N1CCN(C)CC1)=Nc1cccnc1N2
inactive: [1] | [2] | [3]

CCCCCCCCCC(=O)NC(CN1CCOCC1)[C@H](O)c1ccccc1 (some centres not stated)
inactive: [1] | [2] | [3]

O=c1cc(-c2ccccc2F)[nH]c2cc3c(cc12)OCO3
inactive: [1] | [2] | [3]

N[C@H](C(=O)O)[C@H](O)C(=O)O
inactive: [1] | [2] | [3]

C[C@H]1CC2C3CCC4=CC(=O)C=C[C@]4(C)[C@@]3(Cl)[C@@H](O)C[C@]2(C)[C@@]1(O)C(=O)CO (some centres not stated)
inactive: [1] | [2] | [3]

CC[n+]1c(/C=C/C=C2/N(C)c3ccccc3C2(C)C)sc2ccccc21
inactive: [1] | [2] | [3]

COc1cc(CNC(=O)CCCCCCC(C)C)ccc1O
inactive: [1] | [2] | [3]

N=C(N)c1ccccc1
inactive: [1] | [2] | [3]

COC(=O)C(N)Cc1ccc(Cl)cc1 (configuration not stated)
inactive: [1] | [2] | [3]

NCC(O)c1ccc(O)c(O)c1 (configuration not stated)
inactive: [1] | [2] | [3]

CC[C@H](NC(=O)c1c(C)c(-c2ccccc2)nc2ccccc12)c1ccccc1
inactive: [1] | [2] | [3]

NC1CCN(O)C1=O (configuration not stated)
inactive: [1] | [2] | [3]

C/C(=C\c1ccc(C(=O)O)cc1)c1ccc2c(c1)C(C)(C)CCC2(C)C
inactive: [1] | [2] | [3]

COc1ccc(CCn2nnnc2C2(c3ccc(C)cc3)CC2)cc1
inactive: [1] | [2] | [3]

N[C@@H](CCCC(=O)O)C(=O)O
inactive: [1] | [2] | [3]

O=C(O)C1CN(CCCP(=O)(O)O)CCN1 (configuration not stated)
inactive: [1] | [2] | [3]

NC1C=CC=C(C(=O)O)C1 (configuration not stated)
inactive: [1] | [2] | [3]

CN1CC(O)C(O)C(O)C1CO (configuration not stated)
inactive: [1] | [2] | [3]

Nc1ccc(CCNc2ncnc3c2ncn3C2OC(CO)C(O)C2O)cc1 (configuration not stated)
inactive: [1] | [2] | [3]

Nc1ncnc2c1nc(Br)n2C1OC2COP(=O)(O)O[C@@H]2C1O (some centres not stated)
inactive: [1] | [2] | [3]

CC(C)C[C@H](NC(=O)C1OC1C(=O)O)C(=O)NCCCCN=C(N)N (some centres not stated)
inactive: [1] | [2] | [3]

CC(C)Cn1c(=O)n(C)c(=O)c2[nH]cnc21
inactive: [1] | [2] | [3]

COc1ccc(-c2ccc(N)[n+](CCCC(=O)O)n2)cc1
inactive: [1] | [2] | [3]

NC1CONC1=O (configuration not stated)
inactive: [1] | [2] | [3]

Cc1cc2c(cc1Cl)N(C(=O)Nc1ccnc3ccccc13)CC2
inactive: [1] | [2] | [3]

CCCCCC(O)CCCC(=O)O (configuration not stated)
inactive: [1] | [2] | [3]

COc1cc(N)c(Cl)cc1C(=O)OCCN1CCCCC1
inactive: [1] | [2] | [3]

Cn1c(=O)c2[nH]c(C3CCCC3)nc2n(C)c1=O
inactive: [1] | [2] | [3]

NCCCCN=C(N)N
inactive: [1] | [2] | [3]

Cc1nc(N=Nc2ccc(C(=O)O)cc2)c(COP(=O)(O)O)c(C=O)c1O
inactive: [1] | [2] | [3]

N#Cc1cc2nc(O)c(O)nc2cc1[N+](=O)[O-]
inactive: [1] | [2] | [3]

O=c1onc2n1-c1cc(Br)ccc1OC2
inactive: [1] | [2] | [3]

c1ccc(C(NCc2cccnc2)(c2ccccc2)c2ccccc2)cc1
inactive: [1] | [2] | [3]

CCCCCCCCCCCCCCC[C@H](O)[C@H](N)CO
inactive: [1] | [2] | [3]

O=C1Cc2c([nH]c3ccc(Br)cc23)-c2ccccc2N1
inactive: [1] | [2] | [3]

C=CCn1c(=O)c2c(nc(-c3ccc(S(=O)(=O)O)cc3)n2C)n(C)c1=O
inactive: [1] | [2] | [3]

Cn1ccnc1
inactive: [1] | [2] | [3]
